The assay deals with VDR:RXRa (NR concentration 270 nM, RXRa partner concentration 90 nM). Kind of assay: PBM binding z-score (relative to random genomic background probes); higher = stronger binding; sequences stand for … in GC…GCGATTGACAGCGTAGAATGAAGG
How it is done:
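Protein-binding microarray (Agilent 4x180K custom design, double-stranded 60-nt probes: 5' GC cap, 34-nt variable region, 24-nt constant primer region; full probe sequence given). Purified or IVT nuclear receptor:RXRα heterodimers (3:1 NR:RXRα, mostly 270:90 nM) or homodimers were incubated for 1 h in PBS with 2% milk and no ligand, then detected with Alexa488 antibodies. Fluorescence from o1-orientation probes (~5 replicates averaged) was converted to z-scores against 500 random hg19 background probes. Variable regions are seed direct-repeat (DR0–DR5) sites, all their single-nucleotide variants and half-site ablations.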
With GCGACTGGGCCAAAGCAGGTTACCATAAGGTTGG, the PBM binding z-score was -0.513.
For CCTGCTAGATCATGGTCAGCTAATCTACAGTATG the value was -0.447; for CCTACTGGCCCACGAAAGGTCATTGATTCAGTGA, 3.74.
For ATCTCTAGGTAAAGCTAGTTCAGTGAATGCAAAT the value was 0.818; for TCATTTAGGTAAAAGGTGAAAGTCGGTGTGGTAA, 1.4; for CAGACTAGGTCAAGGTCAAAGTCGGTTTGTGCCA, 5.15.
CTCGAAAGGCCGTGCTCAGGTGAGTATACCAAAC showed a PBM binding z-score of -0.528.
For TGTCAAAGTTCAAAGGTACCGTAAGTATCCACAC the value was 4.41.
For TCTGCTAGGTCAACGATGCTCAGCTAATCTGCTA the value was 1.15; for TCGAGTAGGTTACCAATGGGGCACTCAGCTTTCT, 0.142; for TCTAGCAGGCCAGAGGGACACTCAAGAGGTACGG, -0.463.
For the sequence TCTTGTACATCAAGCAGGTTAAGAAAGCCTGAGT, the PBM binding z-score was 0.528.
For TGACTGAGGTTATAAGATCAGGGAACGTTGCAAA the value was 0.798.
For TCATATAGGTAAATGCTAGGTGAGAGTCCGATCT the value was 0.644; for CATCCAAGGTCAATGCTAGGTCAGTGAAAGCATT, 4.82.
The same measure for TCTGCAAGGTCAGTTGGTCAGCTAACGAGCTGCC: 2.19.
In turn, TCTTGTTGGTCAAAGGTCACACACTCGAAATGCG displayed a PBM binding z-score of 5.23.
For TTTGCTAGGTCAACGATGGTCAGCTAATCTGCTA the value was 1.9; for CCGACTGTGGCAAAGGTTACCATACTCAGTACGA, 1.03; for TAGCCTAGGTCGGATCGGGCCAGTATACGCTATA, -0.475.
For ATCTCTAGGTAAAGGTAGTTCAGTGAATGCAAAT the value was 1.12; for ATAAGTAGGTTAAGGGTCATTCAGGTTGGTTCGC, 5.89; for TCATATATGTAATACAGGTGAAAGTCGGCATCTA, 0.899.
The same measure for ATACCTAGGTGATCGTGAGGTCGTTGATACTAAC: 2.66; for TCTCGGAGGACACGAAAGATCAGAGCTCGACATC: 0.0612.
Turning to GCGTGTAGATCAAGGTTAAGAAAGACTAAGCTAA, the PBM binding z-score is 0.0899.
TAGCCTAGGTCATTCTGGGGCCAGTATAGAAAGC returned a PBM binding z-score of 2.88.
For ACTAGCTGGTCAGCTGAGGTCACACACAATTCGG the value was 4.56; for GCTCGGAGGACAAGTTCAGAGCTTTGTCCGTAGA, 0.733; for TCTGGGAGGACACGAAGGTCAGAGCTTTCCAGAG, 2.18.
The same measure for CGGACTAGGTCAGAACAGGACAGTGAAGGATGAT: 0.538; for CCTACTGGGCCAATGGTCATTGATTCCAATGCTC: -0.314.
For TCATATAGGTAATTCAGGTGAAAGTCGGCATCTA, the PBM binding z-score is 1.11.
The sequence TCTAGTTGCTCACGGAGGTCACACACGACGGGTA returned a PBM binding z-score of 3.64.
The same measure for CCGACTGGGCCATCAGGTCATTGATATCAACGTT: 1.63; for CGAAGTAGGTCAGAACAGGACAGTGAAGGATGAT: 0.559.
For AACACAGGGTCACTAGGCCAGAGTAGGTACGAAT the value was 3.96; for ACAATGAGGTTATTAAGATCAGGGAATTGCGGTC, 2.56; for CCTTACGGGTCACGGACAGGTTATAGCATTTGGA, 4.74.
The same measure for CGAACTAGGTCAAGGACAGTGAGTCTCCGCACGC: 1.16.
